# Laboratory results from PubChem BioAssay (EPA / NIEHS).
# “And” between values parts separate entries of the source, which are not always exact repeats. Equal values may be shown once. Results filed as inconclusive are left out. More than one record can exist for a structure, and the calls need not agree. The source made the active and inactive calls. Rule for the calls, unless noted: active = hit-call score of the fitted dose curve at least 0.9, where 1 is the maximum; inactive = score below 0.9.
# Experiments:
# [1] = BSK_BT_PBMCCytotoxicity: PBMC Cytotoxicity Assessment in the BioMAP Diversity Plus: BT Assay (AID 2284225); details: primary human B cells with PBMC;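 note: PBMC viability measured by Alamar Blue dye reduction fluorescence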
# Summary of the method: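 Primary human co-culture of B cells and PBMC, pre-dosed 1 h then activated with SEB and TSST-1. Cytotoxicity is taken from Alamar Blue dye reduction, added for 6 h at the end of a 90 h incubation.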
# [2] = read-out: Secreted IgG (sIgG), gene 3500; experiment: BSK_BT_sIgG: BioMAP Diversity Plus: BT Assay for Secreted IgG (sIgG) Biomarker Activity (AID 2284226); details: primary human B cells with PBMC
# Summary of the method: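 Human B cell/PBMC co-culture; compound exposure 24 h; sIgG by ELISA; gain-of-signal fit vs DMSO baseline.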
# [3] = BSK_BT_Bcell_Proliferation: Viability Assessment in the BioMAP Diversity Plus: BT Assay for B cell Proliferation (AID 2284227); details: primary human B cells with PBMC
# Summary of the method: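 Human B cells co-cultured with PBMC were dosed with test chemicals and relative cell number was quantified by SRB staining at 72 h. Cells were fixed in 10% TCA, stained with 0.1% SRB and read at 560 nm. Activity was fitted in the positive direction against DMSO.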
# [4] = read-out: Interleukin 6 (IL6), IL6 (gene 3569); experiment: BSK_BT_xIL6: BioMAP Diversity Plus: BT Assay for Interleukin 6 (IL6) Biomarker Activity (AID 2284228); details: primary human B cells with PBMC
# Summary of the method: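 B cells and peripheral blood mononuclear cells (human primary co-culture) were dosed with chemical, and after 24 h IL-6 released into the medium was measured by Luminex xMAP. Responses were analysed as gain of signal over DMSO control.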
# [5] = read-out: Interleukin 17A (IL17A), IL17A (gene 3605); experiment: BSK_BT_xIL17A: BioMAP Diversity Plus: BT Assay for Interleukin 17A (IL17A) Biomarker Activity (AID 2284229); details: primary human B cells with PBMC
# Summary of the method: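 Secreted IL-17A was the measured endpoint, read by Luminex xMAP multiplex in supernatants of a human B cell/PBMC co-culture harvested 24 h after chemical dosing. Signal increase relative to DMSO defined activity.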
# [6] = read-out: Tumor necrosis factor (Homo sapiens) (UniProt P01375); experiment: BSK_BT_xTNFa: BioMAP Diversity Plus: BT Assay for Tumor necrosis factor alpha (TNF-alpha) Biomarker Activity (AID 2284230); details: primary human B cells with PBMC
# Summary of the method: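 B cells with PBMC in co-culture, dosed and sampled at 24 h; secreted TNF-alpha measured by Luminex xMAP bead assay. Activity fitted in the gain direction against DMSO as negative control and baseline.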
# [7] = read-out: Vascular cell adhesion molecule 1 (VCAM1), VCAM1 (gene 7412); experiment: BSK_MyoF_VCAM1: BioMAP Diversity Plus: MyoF Assay for Vascular cell adhesion molecule 1 (VCAM1) Biomarker Activity (AID 2284231); details: primary human lung fibroblasts
# Summary of the method: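 ELISA read-out of VCAM-1 on human lung fibroblasts 24 h after chemical treatment, with positive-direction curve fitting relative to DMSO controls. Parallel cultures were stained with sulforhodamine B for total protein to flag overt cytotoxicity.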
# [8] = read-out: Collagen I, COL1A1 (gene 1277); experiment: BSK_MyoF_CollagenI: BioMAP Diversity Plus: MyoF Assay for Collagen I Biomarker Activity (AID 2284238); details: primary human lung fibroblasts
# Summary of the method: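 Lung fibroblasts (human primary) dosed, 24 h; Collagen I by ELISA; positive-direction fit vs DMSO control. Parallel SRB total-protein staining (0.1% SRB, 10% TCA fixation, 560 nm) flags overt cytotoxicity.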
# [9] = CCTE_Shafer_MEA_dev_correlation_coefficient_mean: CCTE's Neural Network Formation Assay for Mean Correlation Coefficient, Shafer Lab (AID 2284093);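 for AC50: well mean pairwise spike train correlation integrated as AUC over recording days 5 to 12; potency fitted for loss of correlation relative to DMSO vehicle wells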
# Summary of the method: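 Spontaneous activity recorded on days 5, 7, 9 and 12 post-plating; pairwise spike correlations are averaged across active electrodes and collapsed to an area-under-curve. Rat cortical cultures are dosed from plating through 12 days, with compound renewed at media changes.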
# [10] = CCTE_Mundy_HCI_hNP1_Pro_ResponderAvgInten: CCTE's Proliferation Assay in human neuroprogenitor cells, Mundy Lab (AID 2284224; active = hit-call score of the fitted dose curve at least 0.9, where 1 is the maximum;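 note: human neural progenitor cells hNP1 derived from WA09 embryonic stem cells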)
# Summary of the method: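 Proliferation read as average intensity of BrdU-positive cells, imaged at 26.25 h post-dosing: chemical exposure started after 40–44 h culture, BrdU during final 4 h, paraformaldehyde fixation. Positive-direction fit relative to DMSO.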
# Chain of Tumor necrosis factor (Homo sapiens) (P01375 whole entry, looked up): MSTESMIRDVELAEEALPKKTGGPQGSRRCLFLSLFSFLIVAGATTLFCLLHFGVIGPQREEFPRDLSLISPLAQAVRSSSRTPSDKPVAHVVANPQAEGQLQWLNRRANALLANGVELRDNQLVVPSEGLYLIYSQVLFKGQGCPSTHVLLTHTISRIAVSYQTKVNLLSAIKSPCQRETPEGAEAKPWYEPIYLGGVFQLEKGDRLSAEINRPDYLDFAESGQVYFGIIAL
compound,measurement,setting,value
O=C(O)C(F)(F)OC(F)(F)C(F)(F)OC(F)(F)C(F)(F)OC(F)(F)F,AC50,[1],14.8 µM (active)
same,outcome,[1],inactive
same,outcome,[2],inactive
same,outcome,[3],inactive
same,outcome,[4],inactive
same,outcome,[5],inactive
same,outcome,[6],inactive
same,outcome,[7],inactive
same,outcome,[8],inactive
C=CC(=O)OCC(F)(F)C(F)(F)C(F)(F)COC(=O)C=C,AC50,[9],8.13 µM (active)
same,outcome,[10],inactive
same,AC50,[1],9.5 µM (active) and 8.85 µM (active)
same,AC50,[2],6.41 µM (active) and 7.8 µM (active)
same,AC50,[3],9.4 µM (active) and 9.64 µM (active)
same,AC50,[4],10.4 µM (active) and 8.91 µM (active)
same,AC50,[5],8.47 µM (active) and 6.45 µM (active)
same,AC50,[6],8.9 µM (active) and 9.3 µM (active)
same,AC50,[7],9.52 µM (active) and 9.72 µM (active)
same,AC50,[8],9.95 µM (active) and 11.1 µM (active)
NC(=O)C(F)(F)C(F)(F)C(F)(F)F,outcome,[9],inactive
same,outcome,[1],inactive
same,outcome,[2],inactive
same,outcome,[3],inactive
same,outcome,[4],inactive
same,outcome,[5],inactive
same,outcome,[6],inactive
same,outcome,[7],inactive
same,outcome,[8],inactive
O=S(=O)(O)CCC(F)(F)C(F)(F)C(F)(F)C(F)(F)C(F)(F)C(F)(F)C(F)(F)C(F)(F)F,outcome,[9],inactive
same,outcome,[1],inactive
same,outcome,[2],inactive
same,outcome,[3],inactive
same,outcome,[4],inactive
same,outcome,[5],inactive
same,outcome,[6],inactive
same,outcome,[7],inactive
same,outcome,[8],inactive
OCC(F)(F)C(F)(F)C(F)(F)C(F)(F)C(F)(F)C(F)(F)CO,outcome,[9],inactive
same,outcome,[1],inactive
same,outcome,[2],inactive
same,outcome,[3],inactive
same,outcome,[4],inactive
same,outcome,[5],inactive
same,outcome,[6],inactive
same,outcome,[7],inactive
same,outcome,[8],inactive
O=C=NCc1cccc(CN=C=O)c1,outcome,[1],inactive
same,outcome,[2],inactive
same,outcome,[3],inactive
same,outcome,[4],inactive
same,outcome,[5],inactive
same,outcome,[6],inactive
same,outcome,[7],inactive
same,outcome,[8],inactive
OCCCC(F)(F)C(F)(F)C(F)(F)C(F)(F)C(F)(F)C(F)(F)C(F)(F)C(F)(F)F,outcome,[10],inactive
same,AC50,[1],46.4 µM (active) and 23.2 µM (active)
same,AC50,[2],45.9 µM (active) and 44.5 µM (active)
same,AC50,[3],43.8 µM (active) and 31.8 µM (active)
same,AC50,[4],42.7 µM (active) and 21.9 µM (active)
same,AC50,[5],22.9 µM (active) and 21.7 µM (active)
same,AC50,[6],37.1 µM (active) and 37 µM (active)
same,AC50,[7],12.8 µM (active) and 9.88 µM (active)
same,AC50,[8],13 µM (active) and 10.9 µM (active)
O=C(Cl)C(F)(F)C(F)(F)C(F)(F)C(F)(F)C(F)(F)C(F)(F)C(F)(F)F,AC50,[1],24.7 µM (active)
same,outcome,[1],inactive
same,outcome,[2],inactive
same,outcome,[3],inactive
same,outcome,[4],inactive
same,outcome,[5],inactive
same,outcome,[6],inactive
same,outcome,[7],inactive
same,outcome,[8],inactive
